Measurements as given in PubChem BioAssay AID588790 (National Center for Advancing Translational Sciences (NCATS), 2011).
The whole screen tested about 1,200 compounds, of which about 85 (7%) were called active. The call rests on the fitted dose curve. The list comes from a sample in which actives are over-represented; it also holds similar structures and randomly drawn compounds. Entries that show only a call come without a potency.

target: Beta-2 adrenergic receptor (Homo sapiens) (UniProt P07550); test: qHTS assay of beta-arrestin-biased ligands of beta2-adrenergic receptor: Hit Validation with GloSensor; conditions: W9-Glo22F cells, GloSensor cAMP luminescence, beta2AR agonism; activation: at 46.1 µM (top of the series)
Method in brief: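 W9-Glo22F cells plated and incubated overnight at 37 deg C, 5% CO2, then compounds pinned in. GloSensor reagent added, 10 min at room temperature, luminescence read.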
Potency means the concentration at half of the fitted maximal effect.

Chain of Beta-2 adrenergic receptor (Homo sapiens) (P07550 whole entry, looked up): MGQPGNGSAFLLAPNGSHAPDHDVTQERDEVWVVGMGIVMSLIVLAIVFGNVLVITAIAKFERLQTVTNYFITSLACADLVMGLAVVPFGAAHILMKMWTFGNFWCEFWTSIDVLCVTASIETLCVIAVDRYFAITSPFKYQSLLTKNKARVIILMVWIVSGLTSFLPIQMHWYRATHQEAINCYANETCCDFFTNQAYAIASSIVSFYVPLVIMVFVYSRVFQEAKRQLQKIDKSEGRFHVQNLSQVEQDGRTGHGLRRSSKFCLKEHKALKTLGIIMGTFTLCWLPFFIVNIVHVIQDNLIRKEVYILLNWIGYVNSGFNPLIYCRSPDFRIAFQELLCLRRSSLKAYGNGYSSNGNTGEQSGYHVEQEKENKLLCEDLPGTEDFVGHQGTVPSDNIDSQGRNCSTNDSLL

Row | Structure (SMILES) | Potency
1 | COc1ccc(NC(=O)c2cc3c(-c4ccc(OC)c(OC)c4)nn(C)c3s2)cc1OC | inactive
2 | COc1ccc(-c2c(-c3ccccc3)c(C(=O)C(=O)NCCCN(C)C)n3ccc4cc(OC)c(OC)cc4c23)cc1OC | inactive
3 | CC(=O)Nc1ccc(Nc2cc(C)nc3c(-c4ccccc4)c(C)nn23)cc1 | inactive
4 | CC(C)OC(=O)c1cn(-c2ccccc2)nc1-c1ccco1 | 23.1 µM (active)
5 | N#C/C(=C\c1ccncc1)c1nc2ccccc2o1 | inactive
6 | Oc1ccc(NCc2cccc(OCc3ccccc3)c2)cc1 | inactive
7 | O=C(COC(=O)c1ccccn1)c1ccc([N+](=O)[O-])cc1 | inactive
8 | COc1ccc(CCNc2nc(-c3ccccn3)cs2)cc1OC | 20.6 µM (active)
9 | COc1ccc(C(C)NC(=O)c2ccc(Br)cc2)cc1OC (stereo unspecified) | inactive
10 | Cc1ccc2cccc(SCC(=O)NCC#N)c2n1 | inactive
11 | C=CC[n+]1c(-c2ccc(OC)c(OC)c2)csc1NNC(=O)Nc1ccccc1 | 10.3 µM (active)
12 | CC(=O)Oc1ccc2cc(-c3ccccc3)c(=O)oc2c1 | inactive
13 | CCC1CCCCN1CC(=O)Nc1cc(C)nn1-c1nc(C)cc(C)n1 (stereo unspecified) | 7.31 µM (active)
14 | CCNc1nc(NCC)nc(N(C)/N=C/c2ccco2)n1 | 20.6 µM (active)
15 | Cc1ccc(S(=O)(=O)N(Cc2ccc(Cl)cc2)c2ccccc2C(=O)NCc2ccco2)cc1 | inactive
16 | OCc1ccnc2c(O)cccc12 | 25.9 µM (active)
17 | C=CCn1c(O)c(N=NC(=S)Nc2ccccc2F)c2cc(S(=O)(=O)N3CCOCC3)ccc21 | inactive
18 | NC(=S)N=Nc1c(O)n(Cc2ccc(F)cc2)c2ccccc12 | inactive
19 | NC(=S)n1[nH]c(-c2ccc([N+](=O)[O-])cc2)c(N=Nc2ccc(Cl)cc2)c1=O | inactive
20 | CNc1cc(C)nc(-n2nc(C)cc2C)n1 | inactive
21 | C/C(=N\NC(=S)NC1CCCCC1)c1ccc(C)o1 | inactive
22 | CCCOCc1ccc(O)c2ncccc12 | inactive
23 | COc1ccc(NC(=O)C(=O)NCC(c2ccco2)N2CCc3ccccc32)cc1 (stereo unspecified) | inactive
24 | CCN(CC)S(=O)(=O)c1ccc(N=Nc2c(C)[nH]n(C(N)=S)c2=O)cc1 | inactive

Row | Structure (SMILES) | Potency
25 | Cc1cc(/C=N/NC(N)=S)c(C)n1-c1ccc(Cl)cc1 | inactive
26 | COCCNC(=S)N/N=C(\C)c1ccccc1F | 29.1 µM (active)
27 | C/C(=N\NC(=S)NCc1ccccc1)c1ccccc1F | inactive
28 | COc1ccc(N2C(=O)C(CC(=O)Nc3ccc(Cl)cc3)N(NC(=O)c3cccc(F)c3)C2=S)cc1 (stereo unspecified) | inactive
29 | CCOc1ccc(CC(=O)Nc2ccc(S(=O)(=O)Nc3cc(C)on3)cc2)cc1OCC | inactive
30 | COc1ccc(/C=N/Nc2nncc3ccccc23)c(OC)c1 | inactive
31 | COc1cc(C(c2nnnn2C(C)(C)C)N2CCN(C)CC2)cc(OC)c1OC (stereo unspecified) | inactive
32 | CNC(=S)N/N=C/C1=CCC2CC1C2(C)C (stereo unspecified) | inactive
33 | O=C(O)/C=C/c1nc(-c2ccccc2)n2ccccc12 | 25.9 µM (active)
34 | COc1ccccc1NC(=O)COC(=O)c1ccc2ccccc2n1 | inactive
35 | Cc1ccc(S(=O)(=O)N2CCN(C(C)C(=O)NCC(C)c3ccccc3)CC2)cc1 (stereo unspecified) | inactive
36 | CCc1ccc(CNc2ccc(O)cc2)cc1 | inactive
37 | C=C(C)CNC(=S)N/N=C/c1ccco1 | inactive
38 | CC(CCc1ccccc1)NCC(O)c1cccc([N+](=O)[O-])c1 (stereo unspecified) | 0.0206 µM (active)
39 | CCNc1nc(NCC)nc(-n2nc(C)cc2C)n1 | inactive
40 | COCCCN=C1NN=C(c2cc(C)n(-c3ccccc3)c2C)CS1 | inactive
41 | CCCC(=O)N(c1ccc(F)cc1)C1C=CS(=O)(=O)C1 (stereo unspecified) | inactive
42 | C=CC[n+]1c(-c2ccc(C)cc2)csc1NNC(=O)Nc1ccccc1 | inactive
43 | C=CCn1nc([N+](=O)[O-])nc1Sc1cccc2cccnc12 | inactive
44 | COc1cc(/C=N/NC(=O)c2cncc(Br)c2)cc([N+](=O)[O-])c1O | inactive
45 | O=[N+]([O-])c1cc(Cl)c(O)c2ncccc12 | inactive
46 | CCNC(=S)N/N=C(\C)c1cccc(OC)c1 | inactive
47 | CCCN(CC(=O)Nc1ccc(Cl)cc1Cl)C(=O)/C=C/c1ccco1 | inactive
48 | c1ccc(CCNc2nc(-c3ccccn3)cs2)cc1 | inactive

Row | Structure (SMILES) | Potency
49 | COc1ccc2c(C)nc(Nc3nc(C)cc(C)n3)nc2c1 | inactive
50 | Cc1nc2ccc(NC(=O)CS(=O)(=O)c3ccc(F)cc3)cc2s1 | inactive
51 | COc1ccccc1NC(=S)N/N=C1\CC(C)(C)Oc2ccc(O)cc21 | inactive
52 | CN1CCN(C(=S)NC(=O)c2ccc(Br)cc2)CC1 | 10.3 µM (active)
53 | O=C(Oc1c(-c2ccco2)oc2ccccc2c1=O)c1cccnc1 | 32.6 µM (active)
54 | CC(C)Oc1ccc(/C=N/NC(N)=S)cc1 | inactive
55 | Cc1cc(C)nc(-n2nc(C)cc2NC(=O)CNC2CCCCC2)n1 | inactive
56 | COc1cc(OC)c(NS(=O)(=O)c2cc(C(=O)OC(C)C(=O)NC3CC3)c(Cl)cc2Cl)cc1Cl (stereo unspecified) | inactive
57 | CCNc1nc(NCC)nc(N/N=C/c2ccc(N(C)C)cc2)n1 | inactive
58 | CC(C)N(Cc1cc2ccccc2[nH]c1=O)C(=O)C1CCCCC1 | inactive
59 | CCOC(=O)C1=C(C)N(c2ccc(C)cc2)C(=O)/C1=C\c1ccc(O)c(OC)c1 | 18.4 µM (active)
60 | c1coc(CNc2nc3nonc3nc2NCc2ccco2)c1 | inactive
61 | O=C(N/N=C/c1cn(-c2ccccc2)nc1-c1cc2ccccc2o1)c1cccnc1 | inactive
62 | CC1CCN(c2c(NCc3ccc(C(=O)NCCc4ccc(Cl)cc4)cc3)c(=O)c2=O)CC1 | inactive
63 | COc1ccc(C(CNC(=O)c2ccc(C)c(S(=O)(=O)Nc3ccccc3OC)c2)N2CCCC2)cc1 (stereo unspecified) | inactive
64 | COc1ccc(NC(=S)Nc2cccc(C)n2)cc1 | inactive
65 | CC1CC(C)(C)n2c(O)c(N=NC(N)=S)c3cccc1c32 (stereo unspecified) | inactive
66 | CNc1sc(C(=O)c2ccccc2F)c(N)c1-c1nc2ccccc2s1 | 18.4 µM (active)
67 | COc1ccc(C(=O)C2CCCN(C/C=C/c3ccccc3OC)C2)c(OC)c1 (stereo unspecified) | 18.4 µM (active)
68 | Oc1[nH]c2ccc(Br)cc2c1N=NC(=S)NCC1CCCO1 (stereo unspecified) | inactive
69 | C=CCn1c(-c2ccccc2)c[nH]c1=S | inactive
70 | Cc1cccnc1NCc1ccc(O)c2ncccc12 | inactive
71 | COc1ccc(Nc2cc(Nc3cccc(OC)c3)ncn2)cc1 | inactive
